Screening data (PubChem BioAssay)
Shown are actives, neighbours in structure and some others; about 2.4% of the full set was active somewhere.
D2 antagonist: HTS Assay for Allosteric Antagonists of the Human D2 Dopamine Receptor: Primary Screen for Antagonists. HEK293 TREx D2 cells, calcium flux, dopamine EC80. inhibition, % at 10 µM. actives 2% (n = 340,000); in the data active means inhibition above about 30%; inactive means below that, where a call was filed; further: 0% is about no effect
Target sequence (P14416 whole entry, looked up): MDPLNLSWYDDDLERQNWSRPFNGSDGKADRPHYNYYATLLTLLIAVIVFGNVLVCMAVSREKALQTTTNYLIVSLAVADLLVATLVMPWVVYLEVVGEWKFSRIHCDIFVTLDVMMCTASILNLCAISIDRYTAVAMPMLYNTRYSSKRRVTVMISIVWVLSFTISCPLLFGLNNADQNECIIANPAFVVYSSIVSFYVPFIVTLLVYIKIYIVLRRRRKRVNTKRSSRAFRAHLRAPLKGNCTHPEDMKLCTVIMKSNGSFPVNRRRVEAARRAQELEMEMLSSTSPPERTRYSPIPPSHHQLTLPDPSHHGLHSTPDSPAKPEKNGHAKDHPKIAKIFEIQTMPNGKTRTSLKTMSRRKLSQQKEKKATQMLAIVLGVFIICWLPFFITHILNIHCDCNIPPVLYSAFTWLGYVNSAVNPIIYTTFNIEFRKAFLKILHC
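HEK293 T-REx D2 cells, tet-induced, calcium dye no-wash. Cpd pintool add, 180 s kinetic, then EC80 DA, 180 s kinetic. Ca flux read.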
D2 ag-1: Beta-Arrestin HTS for Positive Allosteric Modulators of the Human D2 Dopamine Receptor: Agonists; actives 0.084% (n = 360,000); D(2) dopamine receptor (Homo sapiens), P14416; activation, % (test concentration not listed); DiscoveRx PathHunter D2 beta-arrestin, luminescence, 90 min; 100% = 57 uM dopamine signal; in the data active means activation above about 40%
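DiscoveRx PathHunter D2 beta-arrestin cells (2,100/well) attached overnight, then compound-stimulated 90 min at 37 C in HBSS/10 mM HEPES/0.1% Tween-20 buffer; beta-galactosidase complementation read by luminescence after 1 h at ambient temperature. Dopamine 57 uM final (EC100) as control.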
D2 PAM-1: HTS Assay for Positive Allosteric Modulators of the Human D2 Dopamine Receptor: Primary Screen for Potentiators; D(2) dopamine receptor (Homo sapiens), P14416; HEK293 T-REx D2, calcium flux, EC20 dopamine potentiation; potentiation, % at 10 µM; actives 0.34% (n = 340,000);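 active means potentiation over 3 SD above the plate norm, cut at about 30% in these data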; further: 0% is about no effect
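Potentiation of an EC20 dopamine calcium response measured kinetically over 180 s, after a preceding 180 s compound-only read flagging agonists. Cells: inducible Hek293 Trex D2 line, 4000/well, cultured overnight at 30 C before dye loading.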
D2 ag-2: HTS Assay for Allosteric Agonists of the Human D2 Dopamine Receptor: Primary Screen for Agonists. activation, % at 2 µM. AID 485358, 2010. HEK293 T-REx D2 cells, calcium flux agonist mode. actives 0.53% (n = 340,000). D(2) dopamine receptor (Homo sapiens), P14416;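 active means activation over 3 SD above normal in the single-dose calcium agonist read, cut at about 30% in these data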; further: 0% is about no effect
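Agonism scored from kinetic calcium signal (1 read/sec, 180 s) following compound pin transfer, after a 10 s baseline. Cells: HEK293 Trex line expressing inducible D2 receptor coupled to calcium, dye-loaded after overnight culture at 30 C.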
D2 PAM-2: Beta-Arrestin HTS for Positive Allosteric Modulators of the Human D2 Dopamine Receptor: Potentiators; potentiation, % (concentration not given with the values); D(2) dopamine receptor (Homo sapiens), P14416; AID 624464, 2012; actives 0.23% (n = 360,000); DiscoveRx D2 beta-arrestin cells, luminescence, 90 min; 100% = 57 uM dopamine signal; in the data active means potentiation above about 50%
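PathHunter D2 cells, attached overnight at 37 deg C, received compound in DMSO plus dopamine at EC20 (50 nM final) for 90 min at 37 deg C. Beta-arrestin recruitment was read as luminescence after 1 h with detection reagent at ambient temperature.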
An asterisk follows results filed as active.

Screening O=C(CCn1c(=O)c2cccn2c2cccnc21)NCc1ccccc1Br returned D2 PAM-1 0 and D2 ag-2 0.
For CCn1c(CC(=O)Nc2ccccc2F)nnc1SCC(=O)NC1CCCCC1 the results were D2 antagonist -18, D2 ag-1 -2, D2 PAM-1 -1, D2 ag-2 2 and D2 PAM-2 -4.
Screening Cc1ccc(S(=O)(=O)C2(C(=O)NC3CCCC3)CC2)cc1 returned D2 antagonist -1, D2 ag-1 2, D2 PAM-1 35*, D2 ag-2 0 and D2 PAM-2 8.
`N#Cc1ccc(CSc2nc(N)cc(=O)[nH]2)cc1` gave D2 antagonist -1, D2 ag-1 0, D2 PAM-1 2, D2 ag-2 -1 and D2 PAM-2 -13.
CCOC(=O)c1nc(Nc2ccccc2CC)c2ccccc2n1 was read as D2 antagonist 33*, D2 ag-1 0, D2 PAM-1 -7, D2 ag-2 0 and D2 PAM-2 1.
For O=C1c2ccccc2CCCC12N=NCC2c1cccc2ccccc12 (stereo unspecified) the results were D2 ag-1 inconclusive and D2 PAM-2 119*.
`CC(C)OC(=O)c1cc2c(ccn2C)n1CC(=O)N1CCC(Cc2ccccc2)CC1` gave D2 antagonist -7, D2 ag-1 -5, D2 PAM-1 105*, D2 ag-2 1 and D2 PAM-2 -8.
CCOC(=O)C1CCN(C(=O)Nc2ccc3oc(C)nc3c2)CC1 was read as D2 ag-1 -2 and D2 PAM-2 -3.
CCOC(=O)c1cc(C)[nH]c(=O)c1C#N was read as D2 antagonist -17, D2 ag-1 -1, D2 PAM-1 7, D2 ag-2 0 and D2 PAM-2 62*.
`CCSc1nnc(NC(=O)c2csc3c2CCCC3)s1` gave D2 antagonist 40*, D2 ag-1 -2, D2 PAM-1 -5, D2 ag-2 0 and D2 PAM-2 -10.
Screening CCc1ccccc1N1CC(c2nc3ccccc3n2CCCOc2ccc(Cl)cc2)CC1=O (stereo unspecified) returned D2 PAM-1 -8 and D2 ag-2 1.
CCOc1ccc(Cn2c3ccc(OC)cc3c3nc4ccccc4nc32)cc1 was read as D2 antagonist 5, D2 ag-1 1, D2 PAM-1 3, D2 ag-2 2 and D2 PAM-2 9.
CCNc1ccc(Br)cc(C(=O)/C=C/c2c(Cl)cccc2Cl)c1=O was read as D2 antagonist -13, D2 ag-1 -5, D2 PAM-1 48*, D2 ag-2 0 and D2 PAM-2 -20.
`OC(CNCC1CCCCC1)COc1ccccc1` (stereo unspecified) gave D2 antagonist 46*, D2 ag-1 -1, D2 PAM-1 -20, D2 ag-2 0 and D2 PAM-2 -22.
CC(=O)Nc1cccc(NC(=O)C2(c3cccs3)CCOCC2)c1 was read as D2 PAM-1 -5 and D2 ag-2 1.
Screening Cc1ccc(CN(C(=O)COc2ccccc2[N+](=O)[O-])c2ccccn2)cc1 returned D2 PAM-1 -27.
COc1ccccc1NC(=O)CCn1nc(-c2ccccc2OC)c2c(C)cc(C)nc21 was read as D2 PAM-1 9.
`c1ccc(CCNCCCOc2cccc3ccccc23)cc1` gave D2 antagonist 35*, D2 ag-1 -7, D2 PAM-1 1, D2 ag-2 1 and D2 PAM-2 -27.
`CCOc1nc(NCCO)nc(NCCC2=CCCCC2)n1` gave D2 antagonist -15, D2 ag-1 -2, D2 PAM-1 49*, D2 ag-2 0 and D2 PAM-2 -5.
`Cc1ccc(NC(=O)c2ccc(CN3CC(=O)N4CCCCC4C3=O)cc2)cc1C` (stereo unspecified) gave D2 PAM-1 -7 and D2 ag-2 0.
`CCOc1ccc(-n2c(=O)c3c(C)c(C(=O)N(C)C)sc3n(Cc3cc(C)ccc3C)c2=O)cc1` gave D2 PAM-1 14 and D2 ag-2 -1.
`CC(C)C(c1nnnn1Cc1ccc(F)cc1)N1CCN(C2CCCC2)CC1` (stereo unspecified) gave D2 antagonist 56*, D2 ag-1 -4, D2 PAM-1 8, D2 ag-2 0 and D2 PAM-2 -3.
For COc1ccccc1N1CCN(Cc2nc(N)nc(Nc3ccc(C)cc3)n2)CC1 the results were D2 antagonist 89*, D2 ag-1 1, D2 PAM-1 -38, D2 ag-2 26 and D2 PAM-2 -42.
For O=C(NCc1ccncc1)C(=O)N/N=C/c1cccnc1 the results were D2 antagonist 9, D2 ag-1 -4, D2 PAM-1 16, D2 ag-2 0 and D2 PAM-2 -7.
`COc1ccc(CNC(=O)Cn2c(=O)nc(-c3ccccc3F)c3cc(Cl)ccc32)cc1` gave D2 PAM-1 0 and D2 ag-2 -3.
For O=C(NC1CC(=O)N(c2ccc(F)cc2)C1)C1CC1 (stereo unspecified) the results were D2 PAM-1 -3 and D2 ag-2 1.
For COc1ccccc1OCc1ccc(C(=O)N2CCN(C(=O)c3ccco3)CC2)cc1 the results were D2 antagonist 35*, D2 ag-1 2, D2 PAM-1 -6, D2 ag-2 0 and D2 PAM-2 -8.
CCN(CC(=O)Nc1ccc(NC(C)=O)cc1)C(=O)CCCOc1ccc(C(C)(C)C)cc1 was read as D2 ag-1 1 and D2 PAM-2 22.
CN(C)c1ccc(CNC(=O)C2CCCN(S(=O)(=O)c3ccc4c(c3)oc(=O)n4C)C2)cc1 (stereo unspecified) was read as D2 PAM-1 8 and D2 ag-2 0.
`CC(=O)c1cccc(NC(=O)NCCc2c[nH]c3ccccc23)c1` gave D2 antagonist -6, D2 ag-1 -1, D2 PAM-1 -6, D2 ag-2 -1 and D2 PAM-2 -10.
Screening CCCCC1=CC2=C(c3ccco3)C(=O)C(C)(OC(=O)c3ccc(OC)cc3)C(=O)C2=CN1Cc1ccc2c(c1)OCO2 (stereo unspecified) returned D2 antagonist 33*, D2 ag-1 0, D2 PAM-1 0, D2 ag-2 0 and D2 PAM-2 -16.
Screening CCN(CC)CCNCC(O)(c1ccc(Cl)cc1)c1ccc(Cl)cc1 returned D2 ag-1 -1, D2 PAM-1 -25 and D2 PAM-2 -16.
Screening CCn1c(=O)cc(OCC(=O)N2CCN(c3ccc(OC)cc3)CC2)c2ccccc21 returned D2 PAM-1 12 and D2 ag-2 0.
